For orientation: inhibition means the change of the read-out against control, counted positive when it falls.

The source of these data is PubChem BioAssay.

Each structure is given as a SMILES string. Activity calls are given as the source filed them.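 How the source made its calls, unless noted: active means fluorescence slope after compound addition differing from the mean of all screened samples at 99.7% confidence, in either direction; inactive means the rest.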

Experiment [1] can be described thus: inhibitors of TNFa-induced NFkB p65 translocation, primary screen, imaging, HUVEC, MLSMR starter and 10KST1 sets (AID 438;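 active means inhibition above 20% together with a positive visual image hit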;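 further: compound added about 3h40 before a 20 min TNFalpha stimulation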;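 on inhibition: signal is the nuclear over cytoplasmic p65 intensity ratio per well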). The note with it: HUVEC TNFa-induced p65 nuclear translocation; cell count: measured here: nuclei count (cytotoxicity indicator), at 2.08 µM; inhibition: at 2 µM, stronger effect = higher value, 0% TNFa-plus-vehicle, 100% no-TNFa wells.
Experiment [2] in a line: inhibitors of mutant huntingtin aggregation, primary screen, imaging, exon1htt(103Q)mCFP cells, high-content imaging (AID 483;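 active means visual image review flags a hit and inhibition of aggregation exceeds 20%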;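 further: compound exposure lasted 3 days before fixation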;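 on nuclei count: percent of the per-plate median nuclei count of sample wells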). To be noted: exon1htt(103Q)mCFP cell line, aggregate imaging, at 2 µM; inhibition of aggregation: stronger effect = higher value; nuclei count: measured here: cell count, toxicity.
Experiment [3] can be described thus: inhibitors of E-selectin induction by TNFa, primary screen, imaging, HUVEC, immunofluorescence, MLSMR starter and 10KST1 sets (AID 487;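 active means visually confirmed hit in the image check and inhibition above 20%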;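 on inhibition: signal is fraction of cell area covered by stained E-selectin grains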;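 on nuclei count: 100% = median nuclei count of all wells on the same plate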). To be noted: HUVEC TNFalpha-induced E-selectin immunofluorescence imaging, at 2 µM; inhibition: stronger effect = higher value; nuclei count: measured here: cell number, toxicity.
Experiment [4] has as its target Voltage-gated potassium channel subunit beta-2 (Rattus norvegicus) (UniProt P62483). As to the kind of experiment: KvBeta enzyme negative modulators, primary screen, biochemical, NADPH fluorescence (AID 622;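 active means fluorescence slope higher than the sample average by over 3 SD, cut at about -0.22 in these data, passing the limit was not always enough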;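 further: slope of raw intensity against log time taken from 70 to 1610 s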). The note with it: recombinant KvBeta, 4-cyanobenzaldehyde reduction, at 10 µM, stronger effect = higher value.
For experiment [5] the target is unchanged. As to the kind of experiment: KvBeta positive modulators, primary screen, biochemical, NADPH fluorescence (AID 623;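 active means NADPH fluorescence slope more negative than the mean of all samples by about 3 SD, 99.7% confidence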;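 further: fluorescence intensity change per second fitted from 20 to 320 s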). To be noted: Recombinant KvBeta, NADPH fluorescence decrease slope, 10 min; at 10 µM; stronger effect = lower value.
The target in experiment [6] is Alpha-2C adrenergic receptor (Homo sapiens) (UniProt P18825). As to the kind of experiment: modulators of alpha2C/GIRK thallium flux, primary screen, cell-based, HEK293 alpha2C/GIRK1/2 (AID 624).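 Further: slope of fluorescence ratio to pre-addition baseline per second over 15 to 24 s.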 The note with it: thallium flux BTC fluorescence, at 10 µM, actives lie on both sides.
Experiment [7] can be described thus: inhibitors of Sendai virus-induced IRF3 signaling, primary screen, TLR/RLR signaling modifier project, cell-based, Sendai virus stimulus, luciferase, 10K MLSCN set (AID 602276;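 active means inhibition at or above 50% at 10 µM; inactive means inhibition below 50%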;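 further: firefly luciferase from ISG56 promoter only with Renilla not read in this screen; 0% = Sendai virus plus DMSO and 100% = medium plus DMSO without virus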). To be noted: HEK293 RL24 IRF3 luciferase reporter, at 10 µM, stronger effect = higher value. (In general: A reporter such as luciferase makes a cellular process visible.)
Experiment [8] can be described thus: inhibitors of poly I:C-induced TLR3 signaling, primary screen, cell-based, poly I:C stimulus, luciferase, 10K MLSCN set (AID 602277;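 active means inhibition of the reporter signal at or above 50%; inactive means inhibition below 50%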). To be noted: HEK293-TLR3 RL24 IRF3 luciferase reporter, at 10 µM, stronger effect = higher value.

Alpha-2C adrenergic receptor (Homo sapiens), sequence (P18825 whole entry, looked up): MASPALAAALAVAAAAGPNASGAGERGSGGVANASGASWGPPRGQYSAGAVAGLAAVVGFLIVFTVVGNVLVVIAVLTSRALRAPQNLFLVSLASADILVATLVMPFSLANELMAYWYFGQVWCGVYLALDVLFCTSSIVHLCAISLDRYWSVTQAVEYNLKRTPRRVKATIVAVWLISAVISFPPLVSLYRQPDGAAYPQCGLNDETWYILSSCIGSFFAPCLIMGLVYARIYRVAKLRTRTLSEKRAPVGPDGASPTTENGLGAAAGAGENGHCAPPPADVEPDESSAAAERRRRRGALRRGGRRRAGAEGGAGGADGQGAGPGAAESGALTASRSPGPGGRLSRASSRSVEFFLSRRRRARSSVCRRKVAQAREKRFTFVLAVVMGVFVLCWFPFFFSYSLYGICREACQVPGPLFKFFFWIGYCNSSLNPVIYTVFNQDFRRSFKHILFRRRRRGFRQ
Voltage-gated potassium channel subunit beta-2 (Rattus norvegicus), sequence (P62483 whole entry, looked up): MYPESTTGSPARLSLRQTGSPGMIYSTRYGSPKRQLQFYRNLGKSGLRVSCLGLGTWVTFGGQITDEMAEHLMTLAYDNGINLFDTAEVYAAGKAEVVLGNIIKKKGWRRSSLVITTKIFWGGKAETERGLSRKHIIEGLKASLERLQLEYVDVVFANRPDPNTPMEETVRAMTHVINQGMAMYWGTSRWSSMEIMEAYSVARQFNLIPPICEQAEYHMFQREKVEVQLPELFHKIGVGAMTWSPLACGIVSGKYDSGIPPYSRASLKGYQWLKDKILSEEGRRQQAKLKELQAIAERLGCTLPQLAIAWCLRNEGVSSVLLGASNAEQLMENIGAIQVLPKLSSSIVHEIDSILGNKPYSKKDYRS

With `Cc1cc(C)n2nc(SCc3nc4ccccc4[nH]3)nc2n1`, in experiment [1], the cell count was 789. Also, the inhibition in experiment [1] is -6.3% (inactive); in experiment [3], -21.3% (inactive); in experiment [7] it was -26.2% (inactive); in experiment [8] it was -34.6% (inactive). Moreover, the inhibition of aggregation in experiment [2] is -29.8% (inactive). Also, the results for the nuclei count in experiment [2] and in experiment [3] were 103% and 117%, respectively. In experiment [4], the fluorescence slope was -0.568 (inactive). Moreover, the NADPH fluorescence slope in experiment [5] was 8.8e-06 (inactive). The slope in experiment [6] was 0.00609 (inactive).

Take `CCOCCCNC(=O)C(c1ccccc1)N(Cc1ccc2c(c1)OCO2)C(=O)CNC(C)=O` (centres undefined): in experiment [1], the cell count stood at 220. The inhibition in experiment [1] is 10.9% (inactive); in experiment [3] it was -63.6% (inactive); in experiment [7] it was 10.2% (inactive); in experiment [8], 16.2% (inactive). Also, in experiment [2], the inhibition of aggregation was 0.6% (inactive). Besides, the nuclei count in experiment [2] turned out to be 94.8%; in experiment [3], 95.1%. Besides, the fluorescence slope in experiment [4] is -0.562 (inactive). Moreover, the NADPH fluorescence slope in experiment [5] was -2.1e-05 (inactive). For the same compound, the slope in experiment [6] was 0.00624 (inactive).

For `COc1ccc(C(=O)NC(=O)CSc2nnc(-c3ccco3)n2-c2ccccc2)cc1`, the cell count in experiment [1] is 447. Moreover, the inhibition was 14.6% (inactive) in experiment [1], -9.4% (inactive) in experiment [3], 5.3% (inactive) in experiment [7] and 10.1% (inactive) in experiment [8]. For the same compound, in experiment [2], the inhibition of aggregation is -9.6% (inactive). The nuclei count in experiment [2] was 104%; in experiment [3], 107%. The fluorescence slope in experiment [4] is -0.324 (inactive). Moreover, the NADPH fluorescence slope in experiment [5] was -7e-05 (inactive). For the same compound, in experiment [6], the slope was 0.0052 (inactive).

Take `Cc1onc(-c2ccccc2)c1C(=O)N1CCOCC1`: the cell count in experiment [1] was determined as 619. Further, the inhibition in experiment [1] is -3.5% (inactive); in experiment [3], -39.2% (inactive); in experiment [7], 12.5% (inactive); in experiment [8], 20.9% (inactive). Moreover, the inhibition of aggregation in experiment [2] is -7.5% (inactive). Besides, the nuclei count in experiment [2] worked out at 113%; in experiment [3] it was 106%. Besides, the fluorescence slope in experiment [4] is -0.327 (inactive). Further, the NADPH fluorescence slope in experiment [5] was 7.5e-06 (inactive). Besides, in experiment [6], the slope was 0.00368 (inactive).

For the compound `O=C(c1cnc2n(c1=O)CCS2)N(C1CCCCC1)C1CCCCC1`, the cell count in experiment [1] turned out to be 649. Also, the inhibition in experiment [1] is -6.9% (inactive); in experiment [3], -47.3% (inactive); in experiment [7], 11% (inactive); in experiment [8], 39.3% (inactive). In addition, the inhibition of aggregation in experiment [2] is 6.9% (inactive). Also, the nuclei count in experiment [2] came out at 97.5%; in experiment [3], 122%. For the same compound, in experiment [4], the fluorescence slope was -0.42 (inactive). Also, the NADPH fluorescence slope in experiment [5] is -4.8e-05 (inactive). Also, in experiment [6], the slope is 0.00465 (inactive).

For the compound `CCOc1ccc(OCC)c(NS(=O)(=O)c2ccc3c(c2)n(C)c(=O)c(=O)n3C)c1`, the cell count in experiment [1] was 291. For the same compound, the inhibition in experiment [1] was -2.4% (inactive); in experiment [3], -27.6% (inactive); in experiment [7] it was 10.9% (inactive); in experiment [8], 13% (inactive). For the same compound, in experiment [2], the inhibition of aggregation was 0.8% (inactive). The nuclei count in experiment [2] turned out to be 109%; in experiment [3], 107%. For the same compound, the fluorescence slope in experiment [4] is -0.432 (inactive). For the same compound, the NADPH fluorescence slope in experiment [5] was -4.6e-05 (inactive). In addition, the slope in experiment [6] was 0.00533 (inactive).

Regarding `COc1ccc(NC(=O)c2ccco2)cc1NC(=O)c1cccs1`, the cell count in experiment [1] was found to be 400. In addition, the inhibition was 3.8% (inactive) in experiment [1], 13.8% (inactive) in experiment [3], -10.6% (inactive) in experiment [7] and -14.2% (inactive) in experiment [8]. For the same compound, in experiment [2], the inhibition of aggregation was 4.3% (inactive). In addition, the values for the nuclei count in experiment [2] and in experiment [3] were 95.9% and 92.8%, respectively. Moreover, in experiment [4], the fluorescence slope is -0.421 (inactive). The NADPH fluorescence slope in experiment [5] is 2.6e-05 (inactive). The slope in experiment [6] is 0.00585 (inactive).

As for `CCn1c(SCC(=O)Nc2cc(C)on2)nc2sc3c(c2c1=O)CCCC3`, the cell count in experiment [1] was 470. Further, the inhibition in experiment [1] is -16.6% (inactive); in experiment [3], -26.9% (inactive); in experiment [7] it was -5.69% (inactive); in experiment [8] it was 98.9% (active). Besides, the inhibition of aggregation in experiment [2] is 4% (inactive). Also, the nuclei count in experiment [2] is 118%; in experiment [3], 110%. Moreover, the fluorescence slope in experiment [4] was -0.4 (inactive). Moreover, the NADPH fluorescence slope in experiment [5] was 1.4e-06 (inactive). The slope in experiment [6] is 0.00722 (inactive).

Regarding `COc1ccc(-n2nc(C(=O)NCC(=O)NCC3CCCO3)c3ccccc3c2=O)cc1` (centres undefined), the cell count in experiment [1] was determined as 355. The inhibition in experiment [1] is -1.7% (inactive); in experiment [3], -15.9% (inactive); in experiment [7] it was 16.2% (inactive); in experiment [8], 23.6% (inactive). Further, in experiment [2], the inhibition of aggregation is 13.1% (inactive). Further, the nuclei count in experiment [2] was determined as 91.3%; in experiment [3], 100%. In addition, the fluorescence slope in experiment [4] was -0.435 (inactive). In experiment [5], the NADPH fluorescence slope was -1.9e-05 (inactive). Also, the slope in experiment [6] was 0.0067 (inactive).

In the case of `COc1ccccc1N1CCN(C/C(O)=C(\C#N)c2nc(-c3ccccc3)cs2)CC1`, the cell count in experiment [1] is 475. The inhibition in experiment [1] was -3.4% (inactive); in experiment [3], -33.4% (inactive); in experiment [7] it was -9.12% (inactive); in experiment [8], -1.83% (inactive). Besides, the inhibition of aggregation in experiment [2] is -1.4% (inactive). The nuclei count in experiment [2] is 114%; in experiment [3], 119%. Besides, the fluorescence slope in experiment [4] was -0.56 (inactive). Also, the NADPH fluorescence slope in experiment [5] was 4.6e-05 (inactive). Moreover, in experiment [6], the slope is 0.00548 (inactive).

In the case of `Cc1n[nH]c(C)c1N1C(=O)c2cccc3cc(Br)cc(c23)C1=O`, in experiment [1], the cell count stood at 476. The inhibition in experiment [1] was 5.9% (inactive); in experiment [3], -36.7% (inactive); in experiment [7] it was 1.78% (inactive); in experiment [8], 27.1% (inactive). Also, the inhibition of aggregation in experiment [2] is -9.9% (inactive). For the same compound, the nuclei count in experiment [2] came out at 103%; in experiment [3] it was 123%. Moreover, in experiment [4], the fluorescence slope was -0.375 (inactive). Besides, in experiment [5], the NADPH fluorescence slope is -7.7e-05 (inactive). Moreover, the slope in experiment [6] is 0.00408 (inactive).

`Cc1ccccc1-c1nc(CS(=O)(=O)CC(=O)NCc2ccccc2)c(C)o1`: the cell count in experiment [1] stood at 642. Besides, the inhibition in experiment [1] was 2.8% (inactive); in experiment [3], 16.5% (inactive); in experiment [7], 9.9% (inactive); in experiment [8], 24.3% (inactive). Besides, in experiment [2], the inhibition of aggregation was -36.7% (inactive). Also, the values for the nuclei count in experiment [2] and in experiment [3] were 75.5% and 106%, respectively. In experiment [4], the fluorescence slope was -0.532 (inactive). Also, the NADPH fluorescence slope in experiment [5] is -2.1e-05 (inactive). In addition, the slope in experiment [6] is 0.00661 (inactive).

For `Cc1cc(OCC(O)CN2CCN(CCO)CC2)ccc1C(C)C` (centres undefined), the cell count in experiment [1] worked out at 428. The inhibition in experiment [1] was -0.5% (inactive); in experiment [3], 24% (inactive); in experiment [7], 9.34% (inactive); in experiment [8], 29.3% (inactive). Further, the inhibition of aggregation in experiment [2] is 16.4% (inactive). Moreover, the nuclei count came to 94.9% in experiment [2] and 93.2% in experiment [3]. In experiment [4], the fluorescence slope was -0.439 (inactive). Also, the NADPH fluorescence slope in experiment [5] is -3.1e-05 (inactive). In addition, in experiment [6], the slope is 0.00431 (inactive).

Consider `Cc1ccc2cc(CN(CC3CCCO3)S(=O)(=O)c3ccc4c(c3)OCCO4)c(=O)[nH]c2c1C` (centres undefined), for which, in experiment [1], the cell count was 478. Besides, the inhibition is 2.4% (inactive) in experiment [1], -42.1% (inactive) in experiment [3], 3.97% (inactive) in experiment [7] and -19.6% (inactive) in experiment [8]. The inhibition of aggregation in experiment [2] was 8.6% (inactive). Moreover, the nuclei count amounted to 110% in experiment [2] and 135% in experiment [3]. Further, the fluorescence slope in experiment [4] is -0.391 (inactive). Moreover, the NADPH fluorescence slope in experiment [5] was -8.2e-06 (inactive). Further, the slope in experiment [6] was 0.00544 (inactive).
